Bioassay records: PubChem BioAssay, several laboratories
FAS TE block – inhibitors of human fatty acid synthase thioesterase domain | 360,000 tested, 0.67% active | P49327 | inhibition, % at 15 µM | recombinant FAS-TE, OMFH fluorogenic substrate, fluorescence endpoint;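 active = compounds whose normalised, plate-corrected inhibition of enzyme fluorescence in the single-dose primary screen is 50% or more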;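 note: 0% = DMSO with enzyme and 100% = substrate without enzyme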
Target sequence (P49327 whole entry, looked up, the tested form may be a part): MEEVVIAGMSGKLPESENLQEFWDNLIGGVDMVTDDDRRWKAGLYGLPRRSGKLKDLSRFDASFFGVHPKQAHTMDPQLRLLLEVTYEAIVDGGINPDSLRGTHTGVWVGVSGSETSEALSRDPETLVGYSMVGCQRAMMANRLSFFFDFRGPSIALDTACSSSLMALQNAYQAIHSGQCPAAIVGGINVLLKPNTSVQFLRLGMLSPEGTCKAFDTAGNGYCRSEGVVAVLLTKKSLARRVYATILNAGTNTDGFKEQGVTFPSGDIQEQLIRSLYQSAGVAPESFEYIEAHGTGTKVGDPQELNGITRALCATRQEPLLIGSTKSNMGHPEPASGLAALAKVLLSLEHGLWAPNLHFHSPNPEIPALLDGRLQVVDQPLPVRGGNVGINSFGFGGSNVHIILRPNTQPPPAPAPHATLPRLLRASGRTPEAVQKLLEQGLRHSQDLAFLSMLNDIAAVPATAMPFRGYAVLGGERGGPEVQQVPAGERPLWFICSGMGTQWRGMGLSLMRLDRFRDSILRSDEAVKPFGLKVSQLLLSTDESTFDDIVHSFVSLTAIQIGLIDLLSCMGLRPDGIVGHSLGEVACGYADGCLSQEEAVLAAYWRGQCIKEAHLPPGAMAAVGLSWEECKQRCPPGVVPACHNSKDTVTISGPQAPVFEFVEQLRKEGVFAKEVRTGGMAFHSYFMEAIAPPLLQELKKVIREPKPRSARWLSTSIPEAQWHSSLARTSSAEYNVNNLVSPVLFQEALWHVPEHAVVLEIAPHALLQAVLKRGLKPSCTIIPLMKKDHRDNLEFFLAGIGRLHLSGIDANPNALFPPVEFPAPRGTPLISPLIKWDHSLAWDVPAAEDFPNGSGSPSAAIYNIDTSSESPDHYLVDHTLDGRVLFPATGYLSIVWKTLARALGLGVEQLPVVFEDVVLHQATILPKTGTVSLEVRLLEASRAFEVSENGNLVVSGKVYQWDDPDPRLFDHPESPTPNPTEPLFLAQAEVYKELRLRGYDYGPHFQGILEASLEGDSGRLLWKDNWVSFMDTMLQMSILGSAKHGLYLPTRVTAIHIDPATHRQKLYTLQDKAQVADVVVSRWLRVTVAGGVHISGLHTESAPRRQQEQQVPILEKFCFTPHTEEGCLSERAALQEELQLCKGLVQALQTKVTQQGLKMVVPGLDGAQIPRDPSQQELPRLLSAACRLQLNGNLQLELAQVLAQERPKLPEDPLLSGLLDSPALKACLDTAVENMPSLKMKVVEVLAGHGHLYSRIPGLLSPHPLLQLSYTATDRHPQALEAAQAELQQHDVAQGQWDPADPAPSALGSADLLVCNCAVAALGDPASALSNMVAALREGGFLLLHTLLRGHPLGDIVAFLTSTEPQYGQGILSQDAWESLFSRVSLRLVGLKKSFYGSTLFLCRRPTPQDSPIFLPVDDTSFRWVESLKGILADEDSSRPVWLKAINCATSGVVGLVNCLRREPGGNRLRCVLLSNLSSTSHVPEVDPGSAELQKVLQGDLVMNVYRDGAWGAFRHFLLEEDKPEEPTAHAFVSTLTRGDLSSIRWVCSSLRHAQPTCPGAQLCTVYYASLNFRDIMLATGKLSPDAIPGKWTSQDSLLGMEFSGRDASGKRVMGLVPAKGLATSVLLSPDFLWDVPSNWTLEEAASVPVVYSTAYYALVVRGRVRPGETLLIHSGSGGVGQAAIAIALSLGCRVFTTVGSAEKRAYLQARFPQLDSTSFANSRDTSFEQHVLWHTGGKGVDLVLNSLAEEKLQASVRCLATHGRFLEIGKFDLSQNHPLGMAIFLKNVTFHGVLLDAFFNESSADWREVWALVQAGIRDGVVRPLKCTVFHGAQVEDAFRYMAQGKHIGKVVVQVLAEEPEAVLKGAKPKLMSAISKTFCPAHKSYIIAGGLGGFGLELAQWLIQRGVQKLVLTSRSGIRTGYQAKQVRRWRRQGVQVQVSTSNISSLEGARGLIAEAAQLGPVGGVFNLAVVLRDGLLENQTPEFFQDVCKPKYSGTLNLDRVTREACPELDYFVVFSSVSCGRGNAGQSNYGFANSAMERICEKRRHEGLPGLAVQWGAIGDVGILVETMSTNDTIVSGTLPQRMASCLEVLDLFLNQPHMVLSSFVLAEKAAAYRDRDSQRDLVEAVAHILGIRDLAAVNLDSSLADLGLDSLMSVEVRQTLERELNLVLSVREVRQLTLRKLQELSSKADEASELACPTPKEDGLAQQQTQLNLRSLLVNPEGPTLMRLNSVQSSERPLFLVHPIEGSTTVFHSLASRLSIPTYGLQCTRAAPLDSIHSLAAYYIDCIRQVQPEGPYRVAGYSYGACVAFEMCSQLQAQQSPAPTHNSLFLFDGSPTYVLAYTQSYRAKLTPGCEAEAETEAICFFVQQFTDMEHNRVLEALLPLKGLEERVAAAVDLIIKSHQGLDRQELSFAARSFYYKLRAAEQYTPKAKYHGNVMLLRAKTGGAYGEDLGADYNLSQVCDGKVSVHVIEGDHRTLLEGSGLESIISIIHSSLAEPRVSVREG
sPLA2-III inh – Blocks human group III sPLA2 activity. Q9NZ20. QFRET BODIPY PC-A2 liposome hydrolysis, fluorescence. inhibition, % at 12.2 µM. 370,000 tested, 0.56% active. AID 743126;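 active = inhibition above mean plus 3 SD of compounds lying within the high and low control bounds, cut at about 19% in these data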;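 note: 0% = median of test compound wells and 100% = no enzyme DMSO wells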
NR3A LBD binder – modulates the human NR3A ligand-binding domain. NR3A LBD differential scanning fluorimetry, Tm shift; 0% = protein alone, 100% = glycine-bound protein. Tm shift relative to glycine control, % at 25 µM. 340,000 tested, 2.5% active. AID 1259313;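 active = melting temperature shift of at least 10% of the positive control shift, at one fixed dose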
ADAM10 inh – inhibitors of human ADAM10; recombinant ADAM10, EDANS/DABCYL FRET peptide cleavage, 3 h; inhibition, % at 7 µM; 370,000 tested, 0.62% active;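 active = inhibition above a per-campaign cutoff equal to the mean of compounds falling between control-based bounds plus 3 SD, cut at about 20% in these data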;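 note: 0% = DMSO wells while the 100% control is not disclosed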
ADAM17 inh – inhibitors of human ADAM17; inhibition, % at 6.95 µM; recombinant ADAM17, EDANS/DABCYL FRET peptide cleavage; 370,000 tested, 0.83% active; AID 720648;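 active = inhibition above the mean of compounds lying between control limits plus 3 SD, set per campaign, cut at about 8.5% in these data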;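 note: 0% = DMSO-only wells as the low control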
Numbers without * were called inactive; i = inactive; · = no result shown. The list is not random: actives were taken first. Their share in the collection is about 4.3%.

SMILES | FAS TE block | sPLA2-III inh | NR3A LBD binder | ADAM10 inh | ADAM17 inh
CCCCNc1ccc2c3c(cccc13)C(=O)N(CCCC)C2=O | -152 | -179 | 11* | -26 | -12
COc1ccc(NC(=O)c2n[nH]c(=O)c3ccccc23)cc1S(=O)(=O)N1CCCCC1 | -5 | -26 | 26* | 5 | 2
CCOc1ccc(NC(=O)Nc2cnccn2)cc1 | -10 | 3 | 5 | -5 | -4
CCOC(=O)CNC(=O)CSc1nc2ccccc2c(=O)n1-c1ccc(Cl)cc1 | · | 0 | · | -4 | -2
O=C(Nc1cccc([N+](=O)[O-])c1)c1cc(S(=O)(=O)N2CCOCC2)cs1 | 11 | -1 | 22* | -9 | -2
Cc1n[nH]c(C)c1S(=O)(=O)NCCc1ccccc1 | · | 4 | · | 1 | 3
O=C(NNS(=O)(=O)c1ccc(Br)cc1)NC1CCCCC1 | -3 | -16 | 13* | 4 | 4
O=C(CSc1nnc(-c2c[nH]c3ccccc23)o1)c1ccc(-c2ccccc2)cc1 | 2 | -7 | 24* | 8 | -4
Oc1ccccc1-c1nc(NC2CCCC2)c2ccccc2n1 | 39 | -10 | 19* | 9 | -1
Cc1ccc(Nc2nc(-c3cccnc3)nc3ccccc23)cc1 | 16 | -6 | -2 | -7 | -6
N#Cc1c(-c2ccccc2)nc(-c2ccccc2)nc1N1CCOCC1 | 20 | 2 | 0 | -4 | -2
CC(C)(C)c1ccc(S(=O)(=O)NCC(=O)Nc2ccc(-c3nc4ccccc4s3)cc2)cc1 | 3 | -2 | 7 | -100 | -26
Cc1cc(Nc2ccccc2)n(-c2ccccc2)n1 | -4 | 4 | -4 | 5 | -1
NC(=S)n1[nH]c(-c2ccc([N+](=O)[O-])cc2)c(N=Nc2cccc([N+](=O)[O-])c2)c1=O | 14 | -6 | 27* | -1 | 0
C=CC[C@H](CC(=O)N(CCO)Cc1ccccc1)C(=O)N[C@H](COC(=O)[C@H](CC=C)CC(=O)OC(C)(C)C)Cc1c[nH]c2ccccc12 | 13 | -101 | -2 | 9 | 8
O=C(c1cc(C2CC2)on1)N(C1CCCCC1)C1CCOCC1 | · | 6 | · | -7 | -7
O=C(CCN1C(=O)/C(=C/c2ccc(F)cc2)SC1=S)Nc1cc([N+](=O)[O-])ccc1O | 12 | -1 | 18* | 0 | -3
Oc1ccccc1/C=N/n1c2ccccc2c2ccccc21 | 20 | 3 | 19* | -5 | -3
COc1ccc(-c2ccc(-c3noc(-c4ccc(OC)c(OC)c4)n3)c(OC)n2)cc1 | · | 1 | · | -13 | -5
O=C(NC(Cc1ccccc1)C(=O)O)/C(=C/c1ccccc1)NC(=O)c1ccccc1 (configuration not stated) | -7 | 15 | 14* | -3 | -2
CCOc1ccc(-c2nnc3ccc(SCC(=O)Nc4nc5ccccc5s4)nn23)cc1 | 6 | -39 | 5 | -38 | -14
CC(c1cc(F)ccc1O)c1c[nH]c2ccccc12 (configuration not stated) | · | -66 | · | 2 | 1
C[C@@H]1COc2cc(Br)ccc2S(=O)(=O)N1Cc1cn(CCC2OCCCO2)nn1 | · | 9 | · | -9 | -3
COc1ccccc1CNC(=O)NC1CCN(CC(=O)Nc2ccc3c(c2)OCCO3)CC1 | · | -1 | · | 2 | 1
O=C(Nc1cccc(C(=O)Nc2ccccc2C(=O)O)c1)c1cccc(Cl)c1 | 1 | -18 | 14* | 5 | 1
SMILES | FAS TE block | sPLA2-III inh | NR3A LBD binder | ADAM10 inh | ADAM17 inh
Nc1nnc(CC(=O)N/N=C/c2cc([N+](=O)[O-])cc(Br)c2O)s1 | 24 | 6 | 18* | 2 | 0
COc1ccc(S[C@]2(C(=O)N3CCN(c4ncccn4)CC3)CC(=O)N[C@@H]2c2ccc(OC)cc2)cc1 | · | -6 | · | 2 | 0
CC(=O)Nc1sc2c(c1-c1nc3ccccc3s1)CCCN(C(C)C)C2 | · | -9 | · | -140 | -38
CCNC(=S)Nc1ccc2ncoc2c1 | 2 | 5 | 0 | 10 | 1
CCOc1ccc(NC(=O)/C=C/c2ccccc2)c([N+](=O)[O-])c1 | -4 | 0 | 15* | 6 | 1
COc1cccc(/C=N/NC(=O)c2nnn(-c3nonc3N)c2C(C)C)c1 | 1 | -4 | 26* | 9 | 1
Nc1nc(CSC(=S)N2CCOCC2)nc(Nc2ccccc2)n1 | -6 | 0 | -1 | -3 | -3
O=C(NCc1ccccc1)[C@@H]1CCCN1C(=O)[C@H]1CCCN1C(=O)c1ccc(Cl)c(Cl)c1 | · | 2 | · | -4 | -1
CCN(CC)c1ccc(C=C2C(=O)OC3(CCCCC3)OC2=O)cc1 | -6 | 11 | 18* | -11 | -1
CC(=O)CC[C@@H]1CC[C@]2(CCCN(C(=O)C(C)(C)C)C2)O1 | · | 2 | · | -4 | -2
N/C(=N\S(=O)(=O)c1cc(C(F)(F)F)cc(C(F)(F)F)c1)c1ccncc1 | 2 | -4 | 15* | -8 | -3
CSc1nc2ccc(NC(=O)c3ccco3)cc2s1 | -10 | 3 | 4 | 4 | 0
COc1cccc(OC[C@@H](O)CN2CCC(C(O)(c3ccccc3)c3ccccc3)CC2)c1 | · | -30 | · | -2 | 2
O=C(N/N=C/c1cc(Br)cs1)c1c[nH]c2ccccc12 | 16 | 1 | 38* | -3 | 0
Cc1ccc(S(=O)(=O)N2CCN(CC(=O)N/N=C/c3ccc(C)o3)CC2)cc1 | -5 | -4 | 32* | 11 | 2
CCCC(=O)Nc1ccc2c(c1)C(=O)N(C)[C@H]1CC[C@@H](CC(=O)OC)O[C@@H]1CO2 | · | 2 | · | -2 | -2
O=C(N/N=C/c1c[nH]c2ccccc12)c1[nH]c2ccc(Br)cc2c1-c1ccccc1 | 20 | 22* | 27* | -43 | -14
COC(=O)c1cc2occc2n1CC(=O)N(C)C1CCCCC1 | -5 | 4 | 3 | -2 | -3
O=C(CSc1nnc(-c2ccccn2)n1-c1ccccc1)Nc1ccc(OCc2ccccc2)cc1 | · | 17 | · | -6 | 0
C/C(C=NNC(=O)c1cc(-c2ccc(C)c(C)c2)n[nH]1)=C/c1ccco1 | · | 7 | · | -7 | -1
COc1ccc(C(C)C)cc1S(=O)(=O)N1CCC(C(=O)NCC2CCCO2)CC1 (configuration not stated) | -7 | 1 | 11* | 2 | -2
CC(=O)c1ccc(N2CCN(C(=O)CCCn3c(=S)[nH]c4cc5c(cc4c3=O)OCO5)CC2)cc1 | 18 | 4 | 6 | 25* | 1
CC1CC(C#N)N(N(C)C)C1=C(C#N)C#N (configuration not stated) | -7 | 0 | 17* | -3 | -1
O=C(CSc1ccccn1)C12CC3CC(CC(C3)C1)C2 | 19 | -18 | 12* | 4 | 2
CC(C)(C)NC(=O)[C@H](c1cccnc1)N(C(=O)c1ccco1)c1ccc(C(C)(C)C)cc1 | · | 3 | · | -2 | -4
CN1C(C(=O)NCc2ccco2)CC2Cn3c(nc4cc5ccccc5cc43)C21 (configuration not stated) | -7 | -4 | 10* | -21 | -5
O=S1(=O)c2ccc(N3CCCC3)cc2Oc2ccccc2CN1Cc1cn(Cc2ccccc2C(F)(F)F)nn1 | · | 13 | · | -10 | -8
